Screens: PubChem, several laboratories
Shown are actives, neighbours in structure and some others; about 1.6% of the full set was active somewhere.
HTR5A inv ctr – counter-screen for OPRM1-OPRD1 inverse agonists: human HTR5A inverse agonism. inhibition, % at 9.3 µM. P47898. HTR5A cell line, luminescence. 340,000 tested, 0.083% active; in the data active means inhibition mostly above about 23%, no sharp cut-off; inactive means mostly below about 18%;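 further: 0% = cells with DMSO and 100% = no-cell wells with DMSO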
HTR5A ag ctr – activates human HTR5A in OPRM1-OPRD1 agonist counter-screen; P47898; HTR5A agonist assay, luminescence, cell-based; activation, % at 9.3 µM; 340,000 tested, 0.61% active; in the data active means activation mostly above about 9.5%, no sharp cut-off; inactive means mostly below about 7.6%;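 further: 0% = cells with vehicle only and 100% = reference agonist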
NALP1 yeast inh – blocks the NALP1 inflammasome reconstituted in yeast. 280,000 tested, 0.61% active. inhibition, % at 10 µM. S. cerevisiae NALP1/ASC/caspase-1 growth, X-gal OD620, 72 h. AID 2071; in the data active means inhibition mostly above about 24%, no sharp cut-off; inactive means mostly below about 32%
MOR-DOR inv ag – mu-delta opioid heterodimer inverse agonism. inhibition, % at 9.3 µM. AID 504357. P35372+P41143. 340,000 tested, 0.21% active. cell-based MOR-DOR heterodimer luminescence; in the data active means inhibition above about 22%, passing the limit was not always enough;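 further: 0% = cells with DMSO and 100% = wells without cells with DMSO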
Target sequence (P35372 whole entry, looked up): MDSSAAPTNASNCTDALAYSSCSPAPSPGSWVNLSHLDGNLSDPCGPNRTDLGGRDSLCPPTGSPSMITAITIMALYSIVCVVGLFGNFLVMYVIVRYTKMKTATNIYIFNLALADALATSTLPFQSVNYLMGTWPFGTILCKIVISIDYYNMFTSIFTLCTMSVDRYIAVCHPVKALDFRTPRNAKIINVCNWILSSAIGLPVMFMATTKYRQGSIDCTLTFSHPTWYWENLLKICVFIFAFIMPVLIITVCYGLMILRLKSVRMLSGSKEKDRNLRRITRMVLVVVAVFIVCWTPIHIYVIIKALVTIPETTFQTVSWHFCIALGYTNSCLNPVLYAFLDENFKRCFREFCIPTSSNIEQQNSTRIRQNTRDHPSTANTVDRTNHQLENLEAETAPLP
Target sequence (P41143 whole entry, looked up): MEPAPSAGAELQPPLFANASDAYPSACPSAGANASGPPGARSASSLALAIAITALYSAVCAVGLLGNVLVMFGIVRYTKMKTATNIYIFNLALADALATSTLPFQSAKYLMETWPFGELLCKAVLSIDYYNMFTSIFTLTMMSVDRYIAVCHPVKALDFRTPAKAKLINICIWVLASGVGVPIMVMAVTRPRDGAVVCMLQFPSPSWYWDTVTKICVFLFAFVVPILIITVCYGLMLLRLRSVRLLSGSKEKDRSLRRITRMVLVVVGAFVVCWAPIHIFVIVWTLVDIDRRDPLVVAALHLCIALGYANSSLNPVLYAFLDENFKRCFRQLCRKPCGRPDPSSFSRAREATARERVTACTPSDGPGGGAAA
OPRM1-OPRD1 ag – OPRM1-OPRD1 heterodimerization agonism; P35372+P41143; cells, luminescence; activation, % at 9.3 µM; 340,000 tested, 0.3% active; AID 504326; in the data active means activation above about 18%;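 further: 0% = vehicle-treated cells and 100% = reference agonist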
PolyA inh – yeast polyadenylation inhibition; S. cerevisiae SKY197-pL101 polyadenylation reporter, beta-gal luminescence; efflux-impaired pdr1/pdr3 knockout yeast; score 100 = 6 SD above DMSO; activity score, % at 12 µM; 300,000 tested, 0.02% active;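 active means lowest replicate activity score at least 50, where 100 means six control SD above control mean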;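 further: yeast exposed to compound for 9 h at 30 °C; higher score means more reporter readthrough which indicates perturbed polyadenylation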
* = called active by the depositor; · = no result shown.

SMILES	HTR5A inv ctr	HTR5A ag ctr	NALP1 yeast inh	MOR-DOR inv ag	OPRM1-OPRD1 ag	PolyA inh
Cc1ccc(N2C(=O)CC(Sc3ccccc3C(=O)O)C2=O)cc1C (stereo unspecified)	0	0	36*	-6	1	-24
CCC1(C(=O)OC)NC(c2ccco2)C2C(=O)N(c3ccc(C)cc3)C(=O)C21 (stereo unspecified)	3	-2	17	0	0	6
CCOCCn1c(=NC(=O)CSCC(=O)N2CCOCC2)sc2cc(OC)ccc21	13	-1	4	-1	0	19
C=C(C)[C@@H]1CC=C(CO)CC1	-13	1	·	6	-1	·
Cc1cc(C(=O)NCc2ccccc2Cl)n(-c2ccccc2)n1	-16	5	·	-1	0	6
CCn1c(SCC(=O)Nc2ccc(N3CCOCC3)cc2)nnc1C1CC1	-2	-3	·	15	-4	·
CC(=O)c1ccc(OCC(O)CN2CCN(Cc3ccccc3)CC2)cc1 (stereo unspecified)	-8	3	41*	15	-3	14
COc1ccc(N=Cc2cc(Cc3ccccc3Cl)cc([N+](=O)[O-])c2O)cc1OC	-10	4	12	-3	1	-49
COc1ccc(OC)c(S(=O)(=O)Nc2ccc(-c3ccc4nncn4n3)cc2)c1	2	1	·	-6	1	-6
Cc1nnc(SCC(=O)Nc2cccc(S(=O)(=O)N(C)c3ccccc3)c2)s1	2	-2	-4	-16	3	25
COc1ccc(C2(CNC(=O)Cc3ccc(OC)c(OC)c3)CCOCC2)cc1	-4	4	25*	8	-1	29
Cc1ccc(C)c(Cn2cnc3c(nnn3-c3ccc(F)cc3)c2=O)c1	-26	10*	4	-32	6	-7
CN1C(=O)CC(Sc2ccccc2C(=O)O)C1=O (stereo unspecified)	18	5	-4	7	-1	-8
O=C(c1ccccc1)c1ccc(OCCOCCN2CCN(Cc3ccccc3)CC2)cc1	7	-3	38*	-14	3	-23
CC(=O)Nc1ccc(C(=O)COC(=O)c2cc(C)oc2C)c(F)c1	-9	-1	·	-2	1	·
CCOC(=O)C(NC(=O)c1ccccc1)=C1CCCCC1	13	1	-9	11	-2	13
CCN(CC)C(=O)Cn1nnc(-c2ccc(S(C)(=O)=O)cc2)n1	24	-7	1	12	-2	13
CC(C)C(C)NC(=O)COC(=O)/C=C/c1ccc(S(=O)(=O)N2CCc3ccccc32)cc1 (stereo unspecified)	-11	4	4	5	-1	15
CCOP(=O)(OCC)/C(=C/N1CCCCC1)NC(=O)c1ccccc1	-1	0	34*	12	-2	-7
CS(=O)(=O)Nc1cccc(C2=NN(C(=O)CCC(=O)O)C(c3cccs3)C2)c1 (stereo unspecified)	2	-1	15	11	-2	18
Oc1c(Br)cc(Br)cc1C=Nc1ccc2[nH]ncc2c1	13	4	·	-34	7	10
CN(C)C(=O)CSc1nc2ccccc2n1Cc1ccccc1	-1	0	19	11	-2	-2
COC(=O)C1=C(C)N(Cc2ccccc2)C(=NCc2cccc(Cl)c2)N[C@H]1c1cccc(F)c1	-8	3	·	-154	28*	·
CS(=O)(=O)c1ncc(Cl)c(C(=O)Nc2ccc3ccccc3c2)n1	18	-5	-3	57*	-8	-77
CCC(C(=O)OCC(=O)N(CCOC)c1c(N)n(Cc2ccccc2)c(=O)[nH]c1=O)c1ccccc1 (stereo unspecified)	18	2	33*	13	-2	4
SMILES	HTR5A inv ctr	HTR5A ag ctr	NALP1 yeast inh	MOR-DOR inv ag	OPRM1-OPRD1 ag	PolyA inh
Nc1nc(Br)c2c(F)cccc2c1-c1ccc(Cl)cc1	-39	11*	18	-56	10	-47
O=C(CCN1CCN(c2ccccc2)CC1)N/N=C/c1ccccc1O	2	-1	-10	-6	1	-4
CCCNS(=O)(=O)c1ccc(OCC(=O)Nc2ccc3c(c2)OCCO3)cc1	7	-3	12	6	-1	6
CCOc1ccc(-c2cc(C(=O)NCCCN3CCN(CC)CC3)c3ccccc3n2)cc1	1	-1	31*	11	-2	22
CCOc1ccc(-c2cc(C(=O)NCCCn3ccnc3)c3ccccc3n2)cc1	-10	6	-1	20	-4	-8
Fc1ccc(Br)cc1C1C=C(c2ccc(Br)s2)Nc2ncnn21 (stereo unspecified)	1	17*	26	1	0	-2
Cc1ccc(N=Cc2cc(Cc3ccccc3Cl)cc([N+](=O)[O-])c2O)c(O)c1	-12	12*	7	-77	11	-33
CN(C)c1ccc(N2C(=O)CC(Sc3ccccc3C(=O)O)C2=O)cc1 (stereo unspecified)	5	-1	52*	17	-3	-2
Cc1ccc(-c2noc(CCC(=O)NCc3ccccc3CN3CCOCC3)n2)cc1	15	14*	·	-8	2	·
COc1cccc(-c2nnc3sc(C4CCCCC4)nn23)c1	-2	1	37*	-17	3	-4
Cc1cc(C)cc(N2C(=O)CC(Sc3ccccc3C(=O)O)C2=O)c1 (stereo unspecified)	27	4	10	4	-1	6
Cc1ccc(S(=O)(=O)Nc2cccc(C(=O)NCCCn3ccnc3)c2)cc1F	-16	-2	·	-4	1	28
Cc1cc(C(=O)NNS(=O)(=O)c2cc(C(=O)O)ccc2Cl)c(C)n1-c1ccccc1	7	-3	·	12	-3	·
Cc1ccc(NCc2ccncc2)c(Br)c1	10	-4	32*	1	0	9
Cc1ccc(-c2noc(CN3CCOCC3)n2)cc1	-4	1	8	11	-2	3
CC(=O)NC(CC(=O)N(Cc1ccccc1)c1cccc(C)c1)c1ccccc1 (stereo unspecified)	-7	0	4	16	-3	-15
CCOC(=O)c1cc(NC(=O)N(CC)CC)c(C)nc1C	19	-1	37*	10	-2	5
CCOc1ccc(CNC(=O)CCC(=O)n2ncc3ccc(Cl)cc32)cc1	1	2	2	2	0	19
CC(C)(C)c1cc(C(=O)O)c(CN2CCCCC2)o1	-13	-2	38*	11	-2	11
CCC(C)NS(=O)(=O)c1ccc(OCC(=O)Nc2ccc3c(c2)OCO3)cc1 (stereo unspecified)	-10	4	41*	0	0	15
COc1ccc(C2C(O)C(c3c[nH]c4ccccc34)=NN2C(=O)CCl)cc1 (stereo unspecified)	-150	56*	7	-320	60*	22
CCC(=O)N1N=C(c2cccc(NS(C)(=O)=O)c2)CC1c1cccs1 (stereo unspecified)	-38	14*	33	16	-3	6
